Source: PubChem (Johns Hopkins Ion Channel Center)
The list is not random: actives were taken first. Their share in the collection is about 1.6%.
KCNQ2 pot: KCNQ2 (rat) channel potentiation | O88943 | CHO-K1 KCNQ2, FluxOR thallium flux fluorescence; stronger effect = higher value | B-score at 10 µM | 0.54% of 310,000 active | AID 2239;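 active means fluorescence ratio B-score at least 3 SD of library B-scores, with initial fluorescence B-score within 3 of them, cut at about 5.3 in these data; same plate scores as AID 2156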;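 further: B-score of peak minus minimum over baseline fluorescence ratio after K+ and Tl+ stimulus; positive B-score means potentiation of KCNQ2 with more thallium influx and brighter signal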
KCNQ2 block: inhibitors of rat KCNQ2 potassium channel | O88943 | CHO-K1 KCNQ2, FluxOR thallium flux, 20 min; stronger effect = lower value | B-score at 10 µM | 1.1% of 310,000 active;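 active means fluorescence ratio B-score at most minus 3 library SDs, with starting brightness B-score within 2 library SDs, cut at about -5.5 in these data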
Kir21 conf inh: confirmation of mouse Kir2.1 potassium channel inhibitors | shares compounds with KCNQ2 pot | Kir2.1-expressing cells, FluxOR thallium flux fluorescence; stronger effect = lower value | Tl flux remaining, % of negative control (stronger effect = lower value), % at 10 µM | 41% of 2,300 active | AID 2032;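 active means Primary-screen hit whose thallium flux fell at least 3 control SD below untreated wells in both duplicates, with normal baseline fluorescence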;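 further: 0% = blank wells without stimulus and 100% = stimulated no-compound controls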
HEK293 ctr: counter-screen for Kir2.1 inhibitors: effect in parental HEK293 cells | FluxOR signal as % of negative control (100 = no effect), % at 10 µM | shares compounds with KCNQ2 pot | FluxOR thallium flux fluorescence; 0% = unstimulated blank wells | 19% of 2,300 active;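 active means dye signal at least 3 control SD above or below untreated wells in both duplicates, raw fluorescence within 3, either direction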;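 further: percent is based on the flux ratio of peak minus minimum fluorescence over baseline F0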
CHO-K1 ctr: alters thallium flux in parental CHO-K1 cells, KCNQ2 counter-screen. AID 2282. FluxOR thallium flux fluorescence; zero = vehicle mean+3SD, 100% = vehicle-minus-blank window. activity increase over 3SD of controls, % at 10 µM. 43% of 1,200 active. shares compounds with KCNQ2 pot;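 active means signal rise of at least 3 SD above the untreated control mean, in both duplicate wells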;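 further: counter screen of KCNQ2 potentiator hits so any rise reflects channel-independent effects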
KCNQ1 sel pot: human KCNQ1 counter-target activity of KCNQ2 potentiators | activation over 3SD threshold, % at 10 µM | shares compounds with KCNQ2 pot | AID 2283 | 28% of 1,200 active | CHO KCNQ1 stable, FluxOR thallium flux fluorescence; beyond 3SD, as % of vehicle-control signal;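 active means fluorescence ratio rise of at least 3 SD of vehicle wells above their mean, in both replicate wells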;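 further: 0% = vehicle mean plus 3 SD and 100% = vehicle minus unstimulated blank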
Target sequence (P51787 whole entry, looked up): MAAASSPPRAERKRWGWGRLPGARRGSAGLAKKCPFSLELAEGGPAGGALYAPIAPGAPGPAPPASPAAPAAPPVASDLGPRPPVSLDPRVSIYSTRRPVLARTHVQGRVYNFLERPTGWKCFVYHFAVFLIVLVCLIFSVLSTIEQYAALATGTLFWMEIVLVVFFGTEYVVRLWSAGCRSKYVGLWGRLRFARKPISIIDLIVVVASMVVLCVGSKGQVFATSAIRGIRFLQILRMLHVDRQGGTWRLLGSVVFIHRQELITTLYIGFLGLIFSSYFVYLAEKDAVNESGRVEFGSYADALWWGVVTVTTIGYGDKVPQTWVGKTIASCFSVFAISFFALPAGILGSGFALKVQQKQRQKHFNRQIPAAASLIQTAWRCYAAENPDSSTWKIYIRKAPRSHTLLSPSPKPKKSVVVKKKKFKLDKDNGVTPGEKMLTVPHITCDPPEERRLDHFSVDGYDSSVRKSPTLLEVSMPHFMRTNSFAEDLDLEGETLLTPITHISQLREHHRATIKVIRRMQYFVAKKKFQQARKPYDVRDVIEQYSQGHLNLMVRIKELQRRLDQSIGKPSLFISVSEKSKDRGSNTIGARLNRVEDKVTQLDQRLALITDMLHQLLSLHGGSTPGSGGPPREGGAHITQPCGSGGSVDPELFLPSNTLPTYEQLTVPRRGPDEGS
KCNQ2 pot confirm: rat KCNQ2 channel potentiator confirmation; shares compounds with KCNQ2 pot; CHO-KCNQ2 cells, FluxOR thallium flux fluorescence; 68% of 1,200 active; potentiation, less the hit threshold, % at 10 µM;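 active means fluorescence ratio rising 3 SD or more over the vehicle control mean in both replicates, plus primary screen hit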;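 further: peak minus minimum thallium fluorescence divided by baseline after K/Tl stimulus; 0% = vehicle mean plus 3 SD and 100% = vehicle minus unstimulated blank difference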
Kir2-1 sel: mouse Kir2.1 off-target activity of KCNQ2 potentiators. activity over 3SD threshold, % at 10 µM. shares compounds with KCNQ2 pot. HEK293 Kir2.1, FluxOR thallium flux fluorescence. AID 2345. 2% of 1,200 active;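 active means fluorescence ratio rise of at least 3 SD above the vehicle-control mean, seen in both replicates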;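 further: 0% = vehicle mean plus 3 SD and 100% = vehicle minus no-stimulus blank window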
KCNQ2 W236L MoA: KCNQ2 potentiators acting on retigabine-insensitive rat KCNQ2 W236L mutant. CHO KCNQ2-W236L, automated patch clamp current. 10% of 940 active. shares compounds with KCNQ2 pot. current increase over 3SD of negative controls (%), stronger effect = higher value, % at 25 µM;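 active means current increase at least 3 SD of the untreated controls above them in both duplicate recordings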
* = called active by the depositor.

How did CCS(=O)(=O)n1nc(NCc2cccc(OC)c2)nc1NCc1cccc(OC)c1 do in these assays?
KCNQ2 pot: 15*; KCNQ2 block: inactive; CHO-K1 ctr: 78*; KCNQ1 sel pot: -7; KCNQ2 pot confirm: -25; Kir2-1 sel: -50

Results for c1ccc(CCCNc2ncnc3nc[nH]c23)cc1 ?
KCNQ2 pot: 1.9; KCNQ2 block: inactive; Kir21 conf inh: inactive; HEK293 ctr: inactive

What do the screens show for `COc1ccc(CC(=O)Nc2ccccc2N2CCCCC2)cc1OC`?
KCNQ2 block: inactive; Kir21 conf inh: inactive; HEK293 ctr: 78%*

Results for Cn1cccc1/C=C1\Cc2ccccc2C1=O ?
KCNQ2 block: inactive

Results for COc1ccccc1NS(=O)(=O)c1cc(C(=O)NCc2ccco2)ccc1C ?
KCNQ2 block: inactive

What do the screens show for `COc1ccc(C[C@H]2CN3C(=NC[C@@H]3Cc3ccc(O)cc3)N2C[C@H](C)NC(=O)c2ccc(C)c(Br)c2)cc1`?
KCNQ2 block: inactive; Kir21 conf inh: 48%*; HEK293 ctr: inactive

How did Cc1cccc(COCC(Cc2ccccc2)N2CCN(C(=O)c3ccc(Cl)c(Cl)c3)CCC2=O)c1 (configuration not stated) do in these assays?
KCNQ2 block: inactive

How did O=c1c(O)c(-c2cccs2)oc2ccccc12 do in these assays?
KCNQ2 pot: 13*; KCNQ2 block: inactive; Kir21 conf inh: inactive; HEK293 ctr: inactive; CHO-K1 ctr: 9.6*; KCNQ1 sel pot: -33; KCNQ2 pot confirm: 66*; Kir2-1 sel: -36; KCNQ2 W236L MoA: inactive

Results for Cc1c(N)c(C(C)(C)C)cc(C(C)(C)C)c1[N+](=O)[O-] ?
KCNQ2 block: inactive

Results for CCOC(=O)c1nnc(-c2ccc(C)cc2)nc1Oc1ccccc1Cl ?
KCNQ2 block: inactive

What do the screens show for `Cc1ccc(Nc2nc(N)nc(CN3CCN(c4ccccc4)CC3)n2)cc1Cl`?
KCNQ2 block: inactive

Results for CC1=NN(C(=O)c2c(Br)cnn2C)C(O)(C(F)(F)F)C1 (configuration not stated) ?
KCNQ2 pot: 14*; KCNQ2 block: inactive; Kir21 conf inh: inactive; HEK293 ctr: inactive; CHO-K1 ctr: -17; KCNQ1 sel pot: -6; KCNQ2 pot confirm: -13; Kir2-1 sel: -32

How did C=CCc1cc(Cl)ccc1OCCOCCNC(C)CC (configuration not stated) do in these assays?
KCNQ2 pot: 0.16; KCNQ2 block: inactive; Kir21 conf inh: inactive; HEK293 ctr: inactive

What do the screens show for `COC(=O)c1cn(NC(=O)CCC2CCCC2)c(=O)c2ccccc12`?
KCNQ2 pot: 28*; KCNQ2 block: inactive; Kir21 conf inh: inactive; HEK293 ctr: inactive; CHO-K1 ctr: 104*; KCNQ1 sel pot: -14; KCNQ2 pot confirm: 122*; Kir2-1 sel: -27; KCNQ2 W236L MoA: inactive

How did CN(C)/N=C/C=C1\CC/C(=C\c2ccc(Br)cc2)C1=O do in these assays?
KCNQ2 block: inactive

How did C/C(=C\C(=O)c1ccc(F)cc1)NCc1ccc2c(c1)OCO2 do in these assays?
KCNQ2 block: inactive

What do the screens show for `O=C(CC1SC(N2CCOCC2)=NC1=O)Nc1cc([N+](=O)[O-])ccc1Cl` (configuration not stated)?
KCNQ2 pot: 0.05; KCNQ2 block: inactive

Results for Cc1cc(S(=O)(=O)Nc2ccc(C(=O)N3CCN(c4ccccc4O)CC3)cc2)ccc1F ?
KCNQ2 pot: 0.35; KCNQ2 block: inactive

Results for COc1cc(C=O)ccc1OCCOCCOc1ccc(Cl)cc1Cl ?
KCNQ2 pot: 0.33; KCNQ2 block: inactive

What do the screens show for `CC[n+]1c(/C=C/c2ccc(OC)c(OC)c2)ccc2ccccc21`?
KCNQ2 block: inactive

What do the screens show for `CC(=O)Nc1ccc(/C(C)=N/Nc2nc(N3CCOCC3)nc(N3CCOCC3)n2)cc1`?
KCNQ2 block: inactive

Results for CC(=O)Nc1ccc(NC(=O)c2ccc(COc3ccccc3Br)o2)cc1 ?
KCNQ2 pot: 0.53; KCNQ2 block: inactive

Results for CC(C)=CCc1cc([C@@H]2COc3c(ccc4c3C=CC(C)(C)O4)C2)c(O)cc1O ?
KCNQ2 pot: 6*; KCNQ2 block: inactive; Kir21 conf inh: inactive; HEK293 ctr: inactive; CHO-K1 ctr: -7; KCNQ1 sel pot: -2; KCNQ2 pot confirm: -25; Kir2-1 sel: -28

Results for O=c1ccc(-c2ccc(S(=O)(=O)Nc3cccc(F)c3)o2)n[nH]1 ?
KCNQ2 pot: 2.2; KCNQ2 block: inactive

How did Cc1cc(C)cc(NC(=O)C(OC(=O)c2ccc(NC(=O)CC#N)cc2)c2ccccc2)c1 (configuration not stated) do in these assays?
KCNQ2 block: inactive

How did CCn1c(SCc2cccc(C)c2)nnc1-c1ccccc1 do in these assays?
KCNQ2 block: inactive; Kir21 conf inh: 57%*; HEK293 ctr: inactive

Results for CC(C)(C)c1csc(SCC(=O)Nc2ccc(Cl)cn2)n1 ?
KCNQ2 pot: 7*; KCNQ2 block: inactive; Kir21 conf inh: inactive; HEK293 ctr: inactive; CHO-K1 ctr: 13*; KCNQ1 sel pot: 10*; KCNQ2 pot confirm: 5.0*; Kir2-1 sel: -46; KCNQ2 W236L MoA: inactive

How did CN(C)c1ccc(N/C=C/C(=O)C(C)(C)C)cc1 do in these assays?
KCNQ2 block: inactive

How did COc1ccc(N2CCN(CCCNC(=S)Nc3c(C)cccc3C)CC2)cc1 do in these assays?
KCNQ2 block: inactive

Results for CCCCCCSC1=C(C#N)C(c2ccc(C)o2)CC(=O)N1 (configuration not stated) ?
KCNQ2 block: inactive; Kir21 conf inh: 60%*; HEK293 ctr: inactive

How did O=C(O)c1ccc(N2C(=O)c3cccc(Oc4ccc(Cl)cc4)c3C2=O)cc1 do in these assays?
KCNQ2 pot: 1.7; KCNQ2 block: inactive

What do the screens show for `c1ccc(CCNc2ncnc3ccccc23)cc1`?
KCNQ2 block: inactive

What do the screens show for `COc1ccc(/C=C2\SC(=S)NC2=O)cc1OS(=O)(=O)c1ccc(NC(C)=O)cc1`?
KCNQ2 block: inactive

How did Cc1c(C(=O)NC2CCN(Cc3ccccc3)C2)oc2c(Cl)cccc12 (configuration not stated) do in these assays?
KCNQ2 block: inactive; Kir21 conf inh: inactive; HEK293 ctr: inactive

What do the screens show for `FC(F)(F)c1cnc(Oc2ccccc2-c2nnco2)c(Cl)c1`?
KCNQ2 pot: 7.4*; KCNQ2 block: inactive; Kir21 conf inh: inactive; HEK293 ctr: inactive; CHO-K1 ctr: -6; KCNQ1 sel pot: -1; KCNQ2 pot confirm: 53*; Kir2-1 sel: -33; KCNQ2 W236L MoA: inactive

Results for O=C(NC(=S)Nc1ccccc1N1CCCCC1)c1ccco1 ?
KCNQ2 pot: 3.7; KCNQ2 block: inactive
